In PubChem BioAssay AID1332 (Southern Research Institute, 2008):
≈ marks a conversion by molar mass, not a printed value. Hit rate of the full screen: of about 1,100 compounds, about 170 (15%) were called active. How the calls were made is not given here. The list is a sample of the results.

Assay: Mycobacterium tuberculosis H37Rv growth inhibition, confirmatory dose response, cytotoxicity (AID 1332);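 on CC50: Vero cells exposed to compounds for 72 hours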;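 on IC50: bacteria incubated 7 days before adding Alamar blue readout reagent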
Settings: M. tuberculosis H37Rv growth inhibition; CC50: measured here: Vero cell cytotoxicity; IC50: measured here: IC50 H37Rv replicates
In the case of `CC(=O)N=c1sc(S(N)(=O)=O)nn1C`, the IC50 is reported as > 20 µg/mL and the outcome is reported as “inactive”. For `O=S(=O)(O)c1cc(O)ccc1O`, the IC50 was > 20 µg/mL and the outcome was “inactive”. In the case of `CC(C)NC[C@@H](O)COc1cccc2ccccc12`, the IC50 is reported as > 20 µg/mL and the outcome is reported as “inactive”. In the case of `C[N+]1(C)C[C@@H](O)C[C@H]1C(=O)[O-]`, the IC50 is reported as > 20 µg/mL and the outcome is reported as “inactive”. For `CCOC(=O)Nc1ccc2c(c1)N(C(=O)CCN1CCOCC1)c1ccccc1S2`, the IC50 was > 20 µg/mL and the outcome was “inactive”. For `COc1ccc2cc3[n+](cc2c1OC)CCc1cc2c(cc1-3)OCO2`, the IC50 was > 20 µg/mL and the outcome was “inactive”. In the case of `CCN1C[C@]2(COC)CC[C@H](OC)[C@@]34C1[C@]1(OCO[C@@]15C[C@H](OC)[C@H]1C[C@@H]3[C@@H]5[C@H]1OC)[C@@H](O)[C@H]24`, the IC50 is reported as > 20 µg/mL and the outcome is reported as “inactive”. With `O=C(O)c1cccnc1` the IC50 was > 20 µg/mL and the outcome was “inactive”. In the case of `O=C(O)C1(O)C[C@H](O)C(O)[C@@H](O)C1` (some centres undefined), the IC50 is reported as > 20 µg/mL and the outcome is reported as “inactive”. With `CN(C)C/C=C(\c1ccc(Br)cc1)c1cccnc1` the IC50 was > 20 µg/mL and the outcome was “inactive”. For `C[C@@H]1CC[C@@]2(NC1)O[C@H]1C[C@H]3[C@@H]4CC=C5C[C@@H](O)CC[C@]5(C)[C@H]4CC[C@]3(C)[C@H]1[C@@H]2C`, the IC50 was > 20 µg/mL and the outcome was “inactive”. With `CCCNC(C)C(=O)Nc1c(C)csc1C(=O)OC` (centres undefined) the IC50 was > 20 µg/mL and the outcome was “inactive”. In the case of `CCN(CC)CCOC(=O)C(c1ccccc1)c1ccccc1`, the IC50 is reported as > 20 µg/mL and the outcome is reported as “inactive”. For `COc1cc(C(=O)OCCCN2CCCN(CCCOC(=O)c3cc(OC)c(OC)c(OC)c3)CC2)cc(OC)c1OC`, the IC50 was > 20 µg/mL and the outcome was “inactive”. For `CN(Cc1cnc2nc(N)nc(N)c2n1)c1ccc(C(=O)NC(CCC(=O)O)C(=O)O)cc1` (centres undefined), the CC50 was 0.048 µg/mL (≈ 0.106 µM), the IC50 was > 20 µg/mL and the outcome was “inactive”. For `COc1ccc([C@@H]2CC(=O)c3c(O)cc(O)cc3O2)cc1O`, the IC50 was > 20 µg/mL and the outcome was “inactive”. In the case of `CCCCC1(COC(=O)CCC(=O)O)C(=O)N(c2ccccc2)N(c2ccccc2)C1=O`, the IC50 is reported as > 20 µg/mL and the outcome is reported as “inactive”. In the case of `CN(C)CCOC(c1ccccc1)c1ccccc1`, the IC50 is reported as > 20 µg/mL and the outcome is reported as “inactive”. With `CCCOc1cc(N)ccc1C(=O)OCCN(CC)CC` the IC50 was > 20 µg/mL and the outcome was “inactive”. With `CC1CCc2cc(F)cc3c(=O)c(C(=O)O)cn1c23` (centres undefined) the IC50 was 9.83 µg/mL (≈ 37.6 µM) and the outcome was “active”. In the case of `O=C(O)C1CCCNC1` (centres undefined), the IC50 is reported as > 20 µg/mL and the outcome is reported as “inactive”. In the case of `CNCCc1ccccn1`, the IC50 is reported as > 20 µg/mL and the outcome is reported as “inactive”. In the case of `CNCC(O)C(O)C(O)C(O)CO` (centres undefined), the IC50 is reported as > 20 µg/mL and the outcome is reported as “inactive”. With `CN1CCC[C@@H]1CCO[C@](C)(c1ccccc1)c1ccc(Cl)cc1` the CC50 was > 6 µg/mL, the IC50 was 10.9 µg/mL (≈ 31.7 µM) and the outcome was “active”. With `O[C@@H]1[C@@H](O)C=C2CCN3Cc4cc5c(cc4[C@H]1C23)OCO5` (some centres undefined) the CC50 was 0.806 µg/mL (≈ 2.81 µM), the IC50 was > 20 µg/mL and the outcome was “inactive”. For `COc1ccc2c3c([nH]c2c1)[C@H]1C[C@H]2[C@H](C[C@@H](O)[C@H](OC)[C@H]2C(=O)O)CN1CC3`, the IC50 was > 20 µg/mL and the outcome was “inactive”. In the case of `NC(=O)c1ccc[n+]([C@@H]2O[C@H](COP(=O)([O-])OP(=O)(O)OC[C@H]3O[C@@H](n4cnc5c(N)ncnc54)[C@H](O)[C@@H]3O)[C@@H](O)[C@H]2O)c1`, the IC50 is reported as > 20 µg/mL and the outcome is reported as “inactive”. With `Cc1cc2c(cc1S(N)(=O)=O)S(=O)(=O)CCC2` the IC50 was > 20 µg/mL and the outcome was “inactive”.
